hERG WT inh = blocks the wildtype human KCNH2 potassium channel | U2OS, BacMam KCNH2, thallium flux FluxOr; active compounds read low | Q12809 | activity change, % at 1.84 µM | 340,000 compounds, 0.37% hits;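 active = maximum activity change below -70%; inconclusive = maximum activity change between -70% and -50%; inactive = maximum activity change above -50%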
Target sequence (Q12809 whole entry, looked up): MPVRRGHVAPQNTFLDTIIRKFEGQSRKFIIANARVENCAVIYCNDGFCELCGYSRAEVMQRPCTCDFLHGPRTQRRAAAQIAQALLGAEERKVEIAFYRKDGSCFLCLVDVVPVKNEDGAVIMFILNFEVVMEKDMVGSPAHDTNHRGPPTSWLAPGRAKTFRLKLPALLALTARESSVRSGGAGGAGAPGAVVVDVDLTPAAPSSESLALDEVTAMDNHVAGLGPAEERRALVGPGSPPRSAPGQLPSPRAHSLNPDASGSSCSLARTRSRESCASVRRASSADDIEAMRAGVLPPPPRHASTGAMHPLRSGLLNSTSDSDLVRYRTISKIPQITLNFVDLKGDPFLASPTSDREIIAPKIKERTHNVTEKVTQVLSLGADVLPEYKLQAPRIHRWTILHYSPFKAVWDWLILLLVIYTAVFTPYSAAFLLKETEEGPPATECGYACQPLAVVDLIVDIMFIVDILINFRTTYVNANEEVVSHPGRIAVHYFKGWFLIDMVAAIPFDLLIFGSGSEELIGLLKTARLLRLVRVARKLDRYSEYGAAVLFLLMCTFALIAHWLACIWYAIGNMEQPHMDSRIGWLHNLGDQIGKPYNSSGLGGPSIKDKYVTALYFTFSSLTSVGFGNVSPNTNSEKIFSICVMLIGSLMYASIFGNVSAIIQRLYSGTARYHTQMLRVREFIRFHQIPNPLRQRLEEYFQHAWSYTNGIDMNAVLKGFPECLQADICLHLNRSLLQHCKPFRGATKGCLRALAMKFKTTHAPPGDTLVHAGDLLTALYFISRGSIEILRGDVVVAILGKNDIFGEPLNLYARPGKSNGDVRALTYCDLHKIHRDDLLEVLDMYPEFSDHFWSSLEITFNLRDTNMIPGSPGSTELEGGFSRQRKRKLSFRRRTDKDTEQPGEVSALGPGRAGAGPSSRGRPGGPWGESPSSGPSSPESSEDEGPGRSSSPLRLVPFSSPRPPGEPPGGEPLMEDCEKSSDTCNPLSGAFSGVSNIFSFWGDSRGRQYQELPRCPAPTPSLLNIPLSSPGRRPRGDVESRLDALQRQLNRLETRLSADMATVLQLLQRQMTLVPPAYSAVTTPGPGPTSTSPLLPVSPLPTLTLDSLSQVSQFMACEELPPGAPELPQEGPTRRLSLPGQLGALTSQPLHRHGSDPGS
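U2OS cells transduced with wild-type KCNH2 virus are loaded with FluxOr dye for 45 min, and thallium flux is measured in kinetic reads before and after stimulation buffer. Rate constants are normalized to DMSO controls.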
SW480 rereplic = DNA re-replication induction in SW480 cells; Potency, µM (titrated, usually from 46.1 µM), most hits filed as activators; AID 624297; 340,000 compounds, 1.8% hits; SW480 DNA re-replication, Hoechst DNA content imaging, 48 h; note: nearly all actives have a fitted effect of over 55% in size
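Per well, 250 cells were exposed to pinned compound for 48 hr. Nuclear DNA was visualised with Hoechst (40 min, 37 C) and total object intensity recorded by fluorescence scanning.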
KB-3-1 tox = kills parental KB-3-1 adenocarcinoma cells; KB-3-1 viability, CellTiter-Glo ATP luminescence, 72 h; Potency, µM (doses to about 46.1 µM), most hits filed as cytotoxic; 400,000 compounds, 1.4% hits; AID 1347075; note: nearly all actives have a fitted effect of over 60% in size
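Cytotoxicity measured as CellTiter-Glo luminescence after 72 h at 37 C. Compound titrations were pinned onto drug-naive KB-3-1 parental adenocarcinoma cells grown in DMEM with 10% FBS, and normalized data fitted to concentration-response curves.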
KCNH2 3.1 inh = inhibitors of human KCNH2 3.1 potassium channel isoform | U2OS KCNH2 3.1, thallium flux FluxOr; active compounds read low | activity change, % (tested at about 1.8 µM) | 340,000 compounds, 0.95% hits;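 active = maximum activity change below -70%; inconclusive = maximum activity change from -70% to -50%; inactive = maximum activity change above -50%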;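 note: thallium influx rate constant from kinetic fluorescence after stimulation buffer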
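Kinetic fluorescence (2 min after stimulation buffer) measures Tl+ influx through KCNH2 3.1 expressed by viral transduction in U2OS cells; the rate constant is normalized against DMSO controls serving as positive and negative references.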
MCF10A rerep = DNA re-replication induction in MCF 10a cells | 350,000 compounds, 2.9% hits | Potency, µM (series often up to 46.1 µM), usual class: activators | MCF 10A DNA re-replication, Hoechst nuclear intensity, 48 h; note: nearly all actives have a fitted effect of over 50% in size
KB-V1 cytotox = kills drug-selected multidrug resistant KB-V1 cells. KB-V1 MDR cells viability, CellTiter-Glo, 72 h. Potency, µM (titrated, usually from 46.1 µM), actives largely listed as cytotoxic. 400,000 compounds, 3.4% hits. AID 1347076; note: nearly all actives have a fitted effect of over 60% in size
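Cells of the MDR subline KB-V1 are plated, dosed with compound at multiple concentrations, and incubated 72 h at 37 degrees C; CellTiter-Glo is then added and luminescence read after 10 min.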
A number is an active result; [ ] = another dose, or the depositor's remark. This is a sample that favours compounds with a hit; in the whole collection about 7.6% have one here. Unless noted, calls come from the whole dose curve; as a rule, active = well fitted curve in the direction sought with a large enough effect; inconclusive = small, poorly fitted or top-dose-only effect, or another doubt; inactive = no such curve, though single readings can be large; an effect the other way counts as inactive or inconclusive.

For Cc1cc(C)n(-c2nc(-c3ccc(Cl)c(Cl)c3)cs2)n1 the results were hERG WT inh -124.9, SW480 rereplic inactive, KB-3-1 tox inactive, KCNH2 3.1 inh inactive, MCF10A rerep 7.08µM and KB-V1 cytotox inactive.
CN(C)/C=C1/OC(=O)C(C#N)=C1c1ccc(Cl)cc1 was read as hERG WT inh inactive, SW480 rereplic inconclusive, KB-3-1 tox inactive, KCNH2 3.1 inh inactive, MCF10A rerep 18µM and KB-V1 cytotox inactive.
Cc1ccc(-n2nc(C)c3nc(CCC(=O)Nc4ccc(F)cc4)c(=O)n(C)c32)cc1 was read as KB-3-1 tox inactive and KB-V1 cytotox inactive.
Screening COc1ccc(S(=O)(=O)N2CCOCC2)cc1NC(=O)c1ccc(Cl)cc1 returned hERG WT inh inactive, SW480 rereplic 0.23µM, KB-3-1 tox inactive, KCNH2 3.1 inh inactive, MCF10A rerep inactive and KB-V1 cytotox inactive.
`CC(c1ccc2c(c1)OCO2)n1c(=S)[nH]c2ccccc2c1=O` (stereo not drawn) gave hERG WT inh inactive, SW480 rereplic inactive, KB-3-1 tox inactive, KCNH2 3.1 inh inactive, MCF10A rerep inactive and KB-V1 cytotox inactive.
For O=C(c1cccs1)N1CCCC1 the results were hERG WT inh inactive, SW480 rereplic inactive[9.22 µM], KB-3-1 tox inactive, KCNH2 3.1 inh inactive, MCF10A rerep inactive and KB-V1 cytotox inactive.
`Cc1ccc(NC(=O)c2cc(S(=O)(=O)N3CCOCC3)c(Br)s2)cc1` gave hERG WT inh inactive, SW480 rereplic inactive, KB-3-1 tox inconclusive, KCNH2 3.1 inh inactive, MCF10A rerep inactive and KB-V1 cytotox 23µM.
For Nc1[nH]c(C(=O)c2ccccc2)c(-c2ccc(Cl)cc2)c1C(=O)NCc1ccccc1 the results were KB-3-1 tox inactive and KB-V1 cytotox inactive.
COc1cc(C(=O)N/N=C(\C)Cc2ccccc2)cc(OC)c1OC was read as hERG WT inh inactive, SW480 rereplic 2.59µM, KB-3-1 tox inactive, KCNH2 3.1 inh inactive, MCF10A rerep 2.06µM and KB-V1 cytotox inactive.
`Cc1nn(-c2ccccc2)c(Cl)c1/C=N/Nc1nc2ccccc2[nH]1` gave hERG WT inh inactive, SW480 rereplic inconclusive, KB-3-1 tox inconclusive, KCNH2 3.1 inh inactive, MCF10A rerep 7.3µM and KB-V1 cytotox inconclusive.
Cc1ccc(C)c(N2CCN(C(=O)C3CCN(S(=O)(=O)c4c(C)noc4C)CC3)CC2)c1 was read as hERG WT inh inactive, SW480 rereplic inconclusive, KB-3-1 tox 8.2µM, KCNH2 3.1 inh inactive, MCF10A rerep inactive and KB-V1 cytotox inconclusive.
Screening Cc1ccc(-n2nc3c(c2NC(=O)c2c(-c4ccccc4Cl)noc2C)CS(=O)(=O)C3)c(C)c1 returned hERG WT inh inactive, SW480 rereplic inactive, KB-3-1 tox inactive, KCNH2 3.1 inh inactive, MCF10A rerep inactive and KB-V1 cytotox 11.6µM.
`CCC(=O)Nc1ccc(NC(=O)c2ccccc2)nc1` gave SW480 rereplic inactive, KB-3-1 tox inactive, KCNH2 3.1 inh inactive, MCF10A rerep inactive and KB-V1 cytotox inactive.
`C=CCSc1nccc(-c2nn(-c3ccc(C)cc3)ccc2=O)n1` gave hERG WT inh inactive, SW480 rereplic inconclusive, KB-3-1 tox 6.51µM, KCNH2 3.1 inh inactive, MCF10A rerep 8.2µM and KB-V1 cytotox 3.66µM.
For Cc1ccc2nc(Cl)c3cc(C(=O)NCCCN(C)Cc4ccccc4)sc3c2c1 the results were KB-3-1 tox inactive and KB-V1 cytotox inactive.
`CC(C)OCC(O)CN1CCC(Cc2ccccc2)CC1` (stereo not drawn) gave hERG WT inh inactive, SW480 rereplic inactive, KB-3-1 tox inactive, KCNH2 3.1 inh inactive, MCF10A rerep inactive and KB-V1 cytotox inactive.
For CNC[C@@H](Cc1ccccc1)NC[C@@H](CC1CCCCC1)NCCCc1ccccc1 the results were hERG WT inh inactive, SW480 rereplic inactive, KB-3-1 tox inconclusive, KCNH2 3.1 inh inactive, MCF10A rerep inactive and KB-V1 cytotox inactive.
Cc1ccc(CN2C(=O)N/C(=C\c3cccn3-c3cccc(C(=O)O)c3)C2=O)cc1 was read as hERG WT inh inactive, SW480 rereplic inactive, KB-3-1 tox inactive, KCNH2 3.1 inh inactive, MCF10A rerep inactive and KB-V1 cytotox inactive.
For Cc1cccc(N(C(=O)c2nsc(Cl)c2Cl)C(C(=O)NC2CCCC2)c2ccc(O)cc2)c1C (stereo not drawn) the results were hERG WT inh inactive, SW480 rereplic inconclusive, KB-3-1 tox inconclusive, KCNH2 3.1 inh inactive, MCF10A rerep inactive and KB-V1 cytotox 20.6µM.
`CC(C)(O)[C@H]1Cc2cc3ccc(=O)oc3cc2O1` gave hERG WT inh inactive, SW480 rereplic inactive, KB-3-1 tox inconclusive, KCNH2 3.1 inh inactive, MCF10A rerep inactive and KB-V1 cytotox inactive.
For O=C(CSc1nc(-c2ccccc2)nn1C(=O)c1ccccc1)Nc1cccc([N+](=O)[O-])c1 the results were hERG WT inh inactive, SW480 rereplic inactive, KB-3-1 tox inconclusive, KCNH2 3.1 inh inactive, MCF10A rerep inactive and KB-V1 cytotox 20.6µM.
For CCOCCCNC(=O)c1ccc2c(c1)N=C(CC)c1cc(Br)ccc1S2 the results were hERG WT inh inactive, SW480 rereplic 1.8µM, KB-3-1 tox 1µM, KCNH2 3.1 inh inactive, MCF10A rerep inconclusive and KB-V1 cytotox 0.52µM.
`COc1cccc(CC2(CO)CCCN(Cc3ccc(C)s3)C2)c1` (stereo not drawn) gave hERG WT inh inactive, SW480 rereplic inactive, KB-3-1 tox inactive, KCNH2 3.1 inh inactive, MCF10A rerep inconclusive and KB-V1 cytotox inconclusive.
Screening CCCOc1ccc(/C(CC)=N/NC(=O)C2(C)CC2(Br)Br)cc1 (stereo not drawn) returned hERG WT inh inactive, SW480 rereplic inactive, KB-3-1 tox inactive, KCNH2 3.1 inh -77, MCF10A rerep inconclusive and KB-V1 cytotox inactive.
Screening COc1ccc(-c2cn3nc(SCC(=O)NC4CCCCC4)ccc3n2)cc1 returned hERG WT inh inactive, SW480 rereplic 8.2µM, KB-3-1 tox inactive, KCNH2 3.1 inh inactive, MCF10A rerep 3.7µM and KB-V1 cytotox inactive.
CCn1c(SCc2nc3ccccc3[nH]2)nnc1-c1cccnc1 was read as hERG WT inh inactive, SW480 rereplic inactive, KB-3-1 tox inactive, KCNH2 3.1 inh inactive, MCF10A rerep inactive and KB-V1 cytotox inconclusive.
Screening Cc1ccc2cccc(NC(=O)C(C)(C)Oc3ccc(Br)cc3)c2n1 returned KB-3-1 tox inactive and KB-V1 cytotox inactive.
